High-throughput results: PubChem BioAssay, National Center for Advancing Translational Sciences (NCATS)
TDP1 cell CPT = DT40-hTDP1 cell growth loss with CPT; chicken DT40 Tdp1-/-;hTDP1 cells + 20 nM CPT, ATP luminescence, 48 h; Potency, µM (top dose mostly 46.2 µM), inactives show at the top dose activity change, negative = growth inhibition, actives largely listed as inhibitors; 420,000 compounds, 12% hits; AID 686979; further: potency means the concentration at half of the fitted maximal effect; nearly all actives have a fitted effect of over 55% in size
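Chicken DT40 Tdp1-/- cells stably complemented with human TDP1 were seeded at 400 cells/well in medium containing 20 nM camptothecin, exposed to pin-transferred compounds, and grown at 37 °C for at least 48 hr. Viability was read as ATP luminescence.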
HT1080NT lethal = kills 2HG-producing HT-1080-NT fibrosarcoma cells | HT-1080-NT fibrosarcoma viability, CellTiter-Glo ATP luminescence, 48 h | Potency, µM (doses to about 46.1 µM), inactives show at the highest dose activity, negative = less viability, most hits filed as cytotoxic | 360,000 compounds, 1.6% hits | AID 686970;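 further: NT is the 2HG producing partner of a matched IDH1 knockdown line; potency means the concentration at half of the fitted maximal effect; 0% = DMSO-treated cells and -100% = media-only wells without cells; nearly all actives have a fitted effect of over 55% in size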
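Toxicity toward the 2HG-producing NT line was scored as %Activity, normalised to DMSO and no-cell wells, from CellTiter-Glo luminescence after 48 hours' treatment.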
HT1080 IDH1KD tx = toxicity to HT-1080 IDH1 knockdown cells (counter line). 360,000 compounds, 2% hits. Potency, µM (doses to about 46.1 µM), inactives show at the top dose activity, negative = toxicity, hits mostly cytotoxic. HT-1080 IDH1 knockdown viability, ATP luminescence, 48 h;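 further: potency means the concentration at half of the fitted maximal effect; 0% = DMSO wells and -100% = cell-free medium wells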
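HT-1080-IDH1KD cells (IDH1 knocked down), 750/well in RPMI with 5% FBS, treated with compound 48 h at 37 degrees C. Viability by CellTiter-Glo luminescence, normalised to DMSO and no-cell wells; concentration-response curves classed.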
DT40 TDP1 no CPT = qHTS for Inhibitors of human tyrosyl-DNA phosphodiesterase 1 (TDP1): qHTS in cells in absence of CPT; DT40 Tdp1-/- hTDP1 cells, no CPT, ATP luminescence, 48 h; Potency, µM (highest dose often 46.2 µM), for inactives: top-dose activity change, negative = growth inhibition, usual class: inhibitors; 420,000 compounds, 15% hits; AID 686978, 2013; further: potency means the concentration at half of the fitted maximal effect; nearly all actives have a fitted effect of over 55% in size
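Readout: luminescence from CellTiter-Glo after 30 min in the dark at RT. Cells: DT40 Tdp1-/- with stable hTDP1, 400/well. Exposure: compounds alone, ≥48 hr, 37 °C.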
IL-1B inflam inh = inflammasome signaling inhibition, IL-1 beta readout; THP-1 LPS/ATP IL-1B secretion, AlphaLISA, 16 h; stronger effect = lower value; activity change, % at 57.5 µM; 360,000 compounds, 4.7% hits; AID 743279; in the data active means activity change below about -50%; inconclusive means mostly about -30% to -49%
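THP-1 cells pretreated 1 hr with compounds (up to 57.5 uM final), then stimulated with LPS (250 ng/mL final) plus ATP (1.25 mM final); secreted IL-1B measured by AlphaLISA after 16 hr, decreased signal indicating inhibition.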
ELG1 repair inh = inhibitors of ELG1-dependent DNA repair in HEK293T cells. HEK293T ELG1-luciferase reporter, luminescence, 16 h; DNA damage induced by 5-fluorouridine. Potency, µM (series often up to 46.1 µM), for inactives: at the top dose activity change, negative = inhibition, most hits filed as inhibitors. 330,000 compounds, 2.3% hits; further: potency means the concentration at half of the fitted maximal effect; nearly all actives have a fitted effect of over 55% in size
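HEK293T cells expressing luciferase-tagged ELG1 (2,000/well) received 5-Fluorouridine plus compound or DMSO for 16 hr at 37 °C. Luciferase was read by ONE-Glo luminescence after 30 min at room temperature.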
Active calls of the source: *; i = inactive; ? = inconclusive; nt = no result shown; [ ] = remark or other dose. In the library only some 19% were active in any assay of this set; here they are far more common. Unless noted, the call rests on the fitted dose curve; in most records, active means well fitted curve in the direction sought with a large enough effect; inconclusive means small, poorly fitted or top-dose-only effect, or another doubt; inactive means no such curve, though single readings can be large; an effect the other way counts as inactive or inconclusive. Unless noted, on the % scale 0 is the no-effect control and ±100 the full control effect.

SMILES	TDP1 cell CPT	HT1080NT lethal	HT1080 IDH1KD tx	DT40 TDP1 no CPT	IL-1B inflam inh	ELG1 repair inh
CCOc1ncccc1C(=O)OCC(=O)Nc1nnc(-c2ccccc2)o1	?	0%	-3%	23µM*	9	16%
CC(=O)/C=C\C1[C@]2(C)CCCC(C)(C)C2CC[C@@]1(C)O (some centres undefined)	0%	nt	nt	-2%	nt	nt
Cc1c(Cc2ccc3c(c2)OCO3)sc(NC(=O)C(C)(C)C)c1C#N	18µM*	-7%	-23%	8.2µM*	14	?
O=C(Nc1nnc(-c2ccc3c(c2)CCCC3)o1)c1ccccc1Cl	?	-10%	?	16µM*	6	?
COc1cc(C(=O)NC2=C(C#N)CCC2)cc(OC)c1OC	-3%	-2%	3%	-38%	-26	?
CCc1ccc2ncc3c(-c4ccc(F)cc4)nn(CC(=O)NCc4ccccc4)c3c2c1	-4%	nt	nt	-5%	nt	nt
Cc1ccc(-c2ccc(C(=O)NCc3ccccc3)o2)c2ccccc12	23µM*	-1%	-6%	?	-22	0%
COC(=O)c1c(OCc2cccnc2)cc(=O)n2c1CCN(C(=O)c1ccc(OC)c(F)c1)CC2	8%	nt	nt	-14%	nt	nt
COc1cccc(-c2cc(C(=O)NC3CCCC3)c3ccccc3n2)c1	?	-11%	-3%	?	3	nt
COc1ccc2c(c1)O/C(=C\c1sccc1C)C2=O	?	15%	13%	18µM*	i	?
O=C(Nc1ccc(N2CCN(C(=O)c3ccccc3)CC2)cc1)c1ccc2c(c1)OCO2	15µM*	0%	-13%	18µM*	-78*	?
O=C(Nc1cccnc1)c1sc(Nc2ccccc2F)nc1-c1ccccc1	?	?	?	?	2	?
COc1ccc(OCC(=O)NC2CC(=O)N(c3cccc(OC)c3)C2)cc1 (centres undefined)	-1%	nt	nt	-6%	nt	nt
CCN(CC)S(=O)(=O)c1ccc(Cl)c(C(=O)Oc2cccc(-c3cnc4ccccc4n3)c2)c1	?	1%	1%	?	38	nt
O=C(NCC1CCCO1)C(c1ccc(F)cc1)N(CC1CCCO1)C(=O)c1ccc(-c2ccccc2)[nH]1 (centres undefined)	-11%	16%	8%	?	-8	3%
O=c1c(N2CCN(c3ccc(F)cc3)CC2)csc2ccc(F)cc12	18µM*	nt	nt	?	nt	nt
Fc1ccccc1-c1ccc(-c2nc3ccc(Cl)cn3c2Nc2ccc(Cl)cc2)o1	4.5µM*	?	?	3.5µM*	nt	nt
COC(=O)C1=C(C)NC(C)=C(C(=O)OCC2CCCO2)C1c1cccc(Br)c1 (centres undefined)	?	-3%	-1%	?	?	?
Cc1cccc(Cn2c(C)c(CNC3CCCCCC3)c(C(=O)O)c2C)c1	-22%	nt	nt	-19%	nt	nt
COC(=O)N1CCCCC1c1cc(C(=O)Nc2ccc(OC)cc2C)no1 (centres undefined)	-9%	24%	0%	-17%	15	nt
O=C(Nc1nnc(-c2ccc3c(c2)CCCC3)o1)c1ccccc1	5.2µM*	?	?	5.8µM*	110	?
Cn1c(=O)[nH]c(=O)c2c1nc1n2CCN1c1ccccc1	-12%	nt	nt	-13%	nt	nt
O=C(NCCO)OC1CC2CC1[C@H]1CCCCN1C2=O (some centres undefined)	4%	14%	8%	2%	10	nt
CCN1CCN(c2ccc(S(=O)(=O)N3CCCCC3)cc2NC(=O)COc2ccc(Cl)cc2)CC1	?	-5%	-2%	?	-26	?
Cc1ccc(NC(=O)CN(C)C(=O)COc2ccc(C(=O)c3ccc(F)cc3)cc2)cc1	-29%	-6%	-9%	21µM*	-23	?
SMILES	TDP1 cell CPT	HT1080NT lethal	HT1080 IDH1KD tx	DT40 TDP1 no CPT	IL-1B inflam inh	ELG1 repair inh
CC1(C)CC2(CC(c3ccccc3F)c3ccc(O)c(O)c3O2)NC(=S)N1 (centres undefined)	?	-10%	-1%	23µM*	-6	8%
O=C(Oc1ccc(OC(=O)C2CCC2)cc1)C1CCC1	?	3%	-4%	23µM*	15	-17%
NS(=O)(=O)c1ccc(Cl)c(C(=O)Nc2ccccc2[N+](=O)[O-])c1	3%	-10%	-7%	-5%	-56*	-5%
CC(C)c1ccc(OCC(=O)Nc2c(Cl)ccc3nsnc23)cc1	-29%	nt	nt	-26%	nt	nt
Cc1csc(NC(C)c2nc3cc(C(F)(F)F)ccc3n2CCOCCO)n1 (centres undefined)	?	4%	2%	-23%	8	nt
COc1cccc(-n2nnc3c(=O)n(Cc4cccc(F)c4)cnc32)c1	?	-19%	1%	-8%	-55*	1%
Brc1ccccc1Cn1c(-c2cscn2)nc2ccccc21	23µM*	-2%	?	?	-6	-4%
CCc1ccc(CNC(=O)c2cnc(N3CCCCC3)c3ccccc23)cc1	23µM*	nt	nt	26µM*	nt	nt
COc1ccc(CNC(=O)c2[nH]c(C)c(C(C)=O)c2C)cc1	9.2µM*	-4%	-9%	?	46	-16%
O=c1c2ccccc2nc2c3ccccc3c(NCc3ccccn3)nn12	?	8%	-5%	15µM*	?	?
O=c1[nH]c2cc3c(cc2cc1CN(Cc1cccnc1)C(=S)NCc1ccco1)OCCO3	15µM*	-9%	-10%	?	-7	9.2µM*
COc1ccc(C2C(C#N)=C3NC(=O)c4c(sc5c4CCCCC5)N3C3=C2C(=O)CC(C)(C)C3)cc1 (centres undefined)	16µM*	?	?	23µM*	-24	?
CCOc1ccc(C2C(C(=O)Nc3ccccc3)=C(C)Nc3nc(-c4ccccc4Cl)nn32)cc1OC (centres undefined)	?	nt	nt	18µM*	nt	nt
O=C(CCc1ccccc1)NNC(=O)COc1ccc([N+](=O)[O-])cc1	-10%	-1%	-4%	21%	11	-2%
CCCCNc1c(-c2ccc(OC)c(SC3CCCCC3)c2)nc2cc(C)ccn12	21µM*	18µM*	?	15µM*	-86*	?
CCCCCCCCCCCCCCCCOCC(COP(=O)([O-])OCC[N+](C)(C)C)OC (centres undefined)	?	nt	nt	-29%[4.12 µM]	nt	nt
CCc1ccc([C@@H]2CC=C(C(=O)O)[C@H](c3ccccc3)N2S(=O)(=O)c2ccc(C)cc2)cc1	-6%	12%	-4%	-19%	30	-3%
